Results reported in PubChem BioAssay (Tox21).
Results filed as inconclusive are left out. Active and inactive are the calls of the source. Unless noted, calls come from the whole dose curve; as a rule, active = well fitted curve in the direction sought with a large enough effect in the repeat runs; inconclusive = weak or mixed curves; inactive = no such curve, though single readings can be large; an effect the other way counts as inactive or inconclusive.

Tests used:
[1] = qHTS assay to identify small molecule antagonists of the estrogen related receptor (ERR) signaling pathway from Tox21 library - cell viability counter screen (AID 1224834); conditions: ERR reporter cells viability, CellTiter-Fluor, 17.5 h; series mostly up to 92.4 µM; note: nearly all actives have a fitted effect of over 30% in size; note: potency is the fitted concentration of half-maximal effect
In short: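 Multiplexed viability counter screen in ERR cells: 17.5 h compound exposure at 37 C, CellTiter-Fluor added, 30 min at 37 C/5% CO2, fluorescence read.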

[2] = qHTS assay to identify small molecule agonists of the constitutive androstane receptor (CAR) signaling pathway - cell viability counter screen (AID 1224836); conditions: HepG2-CYP2B6-hCAR viability, CellTiter-Fluor, 23 h, PK11195 added to every well; series mostly up to 92.4 µM; note: nearly all actives have a fitted effect of over 45% in size; note: potency is the fitted concentration of half-maximal effect
In short: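 Compound titrations (15 concentrations) went onto HepG2-CYP2B6-hCAR cells 4 h after seeding, alongside PK11195 at a final 0.75 uM; a 23 h, 37 C/5% CO2 incubation preceded CellTiter-Fluor viability measurement.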

[3] = molecular target: Nuclear receptor subfamily 1 group I member 3 (Homo sapiens) (UniProt Q14994); assay: qHTS assay to identify small molecule antagonists of the constitutive androstane receptor (CAR) signaling pathway (AID 1224838); conditions: HepG2-CYP2B6-hCAR luciferase, CITCO-stimulated, 24 h; series mostly up to 92.4 µM;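 note: HepG2 cells stably expressing hCAR with CYP2B6 luciferase reporter stimulated by CITCO; nearly all actives have a fitted effect of over 40% in size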; note: potency is the fitted concentration of half-maximal effect
Sequence of Nuclear receptor subfamily 1 group I member 3 (Homo sapiens) (Q14994 whole entry, looked up): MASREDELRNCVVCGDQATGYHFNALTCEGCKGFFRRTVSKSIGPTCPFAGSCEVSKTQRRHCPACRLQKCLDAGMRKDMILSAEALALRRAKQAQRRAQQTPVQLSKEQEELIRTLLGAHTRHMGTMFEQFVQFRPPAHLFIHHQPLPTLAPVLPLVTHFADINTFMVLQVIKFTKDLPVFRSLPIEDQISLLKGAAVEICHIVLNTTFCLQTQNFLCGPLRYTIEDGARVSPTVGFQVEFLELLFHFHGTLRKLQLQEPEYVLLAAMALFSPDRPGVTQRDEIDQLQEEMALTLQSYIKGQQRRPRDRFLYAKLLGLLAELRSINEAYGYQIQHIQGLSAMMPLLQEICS
In short: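 Read-out: ONE-Glo luciferase luminescence after 30 min at room temperature. HepG2-CYP2B6-hCAR double-stable cells, compounds in 15-point titration plus 50 nM CITCO final, 24 h at 37 C/5% CO2.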

[4] = molecular target: Nuclear receptor subfamily 1 group I member 3 (Homo sapiens) (UniProt Q14994); assay: qHTS assay to identify small molecule agonists of the constitutive androstane receptor (CAR) signaling pathway (AID 1224839); conditions: HepG2 hCAR CYP2B6-luciferase, agonist mode, 24 h; series mostly up to 92.4 µM; note: nearly all actives have a fitted effect of over 15% in size; note: potency is the fitted concentration of half-maximal effect;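 for activation: HepG2 cells stably carrying human CAR and a CYP2B6 luciferase reporter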
In short: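 In this screen, CAR-driven CYP2B6 promoter activity is measured by luminescence in HepG2-CYP2B6-hCAR cells after 24 h with test compounds and 0.75 uM PK11195 (final concentration).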

[5] = qHTS assay to identify small molecule antagonists of the estrogen related receptor signaling pathway with the pleiotropic PPARgamma coactivator (PGC) from Tox21 10K library - cell viability counter screen (AID 1224840; active = well fitted cell-killing curve with a large enough effect in the repeat runs, not every such curve was filed as active; note: nearly all actives have a fitted effect of over 40% in size; note: potency is the fitted concentration of half-maximal effect); conditions: PGC/ERR reporter cells viability, CellTiter-Fluor, 17.5 h; series mostly up to 92.4 µM
In short: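 Fluorescence read-out of CellTiter-Fluor viability reagent, added after cells had been exposed to compound in DMSO for 17.5 h at 37 C; 30 min development at 37 C/5% CO2. Cells: PGC/ERR line, 2,000/well.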

[6] = qHTS assay to identify small molecule antagonists of the estrogen related receptor signaling pathway with the pleiotropic PPARgamma coactivator (PGC) from Tox21 10K library (AID 1224841; call rule not given here; note: actives are mostly falling curves and most rising ones were filed inactive; nearly all actives have a fitted effect of over 50% in size; note: potency is the fitted concentration of half-maximal effect); conditions: PGC/ERR reporter cell line, ONE-Glo luciferase, 18 h; series mostly up to 92.4 µM
In short: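 Luminescence read-out (One-Glo luciferase reagent, 30 min at room temperature) from PGC/ERR cells exposed to DMSO-dissolved test compounds for 18 h at 37 C; cells, 2,000 per well, had been preincubated 6 h before compound transfer.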

[7] = qHTS assay to identify small molecule agonists of the estrogen related receptor signaling pathway with the pleiotropic PPARgamma coactivator (PGC) from Tox21 10K library (AID 1224842); conditions: PGC/ERR reporter cell line, luciferase ONE-Glo, 18 h; series mostly up to 92.4 µM; note: nearly all actives have a fitted effect of over 15% in size
In short: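 PGC/ERR reporter cells (NTP line) were seeded 2,000 per well, rested 6 h at 37 C/5% CO2, then pin-dosed with compounds in DMSO for 18 h at 37 C; luciferase read by One-Glo luminescence after 30 min at room temperature.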

[8] = molecular target: Thyrotropin receptor (Homo sapiens) (UniProt P16473); assay: qHTS assay to identify small molecule agonists of the thyroid stimulating hormone receptor (TSHR) signaling pathway (AID 1224843; calls by dose curve; note: nearly all actives have a fitted effect of over 45% in size; note: potency is the fitted concentration of half-maximal effect); conditions: TSHR-HEK293 cells, cAMP HTRF, agonist mode, 30 min; series mostly up to 92.4 µM
Sequence of Thyrotropin receptor (Homo sapiens) (P16473 whole entry, looked up): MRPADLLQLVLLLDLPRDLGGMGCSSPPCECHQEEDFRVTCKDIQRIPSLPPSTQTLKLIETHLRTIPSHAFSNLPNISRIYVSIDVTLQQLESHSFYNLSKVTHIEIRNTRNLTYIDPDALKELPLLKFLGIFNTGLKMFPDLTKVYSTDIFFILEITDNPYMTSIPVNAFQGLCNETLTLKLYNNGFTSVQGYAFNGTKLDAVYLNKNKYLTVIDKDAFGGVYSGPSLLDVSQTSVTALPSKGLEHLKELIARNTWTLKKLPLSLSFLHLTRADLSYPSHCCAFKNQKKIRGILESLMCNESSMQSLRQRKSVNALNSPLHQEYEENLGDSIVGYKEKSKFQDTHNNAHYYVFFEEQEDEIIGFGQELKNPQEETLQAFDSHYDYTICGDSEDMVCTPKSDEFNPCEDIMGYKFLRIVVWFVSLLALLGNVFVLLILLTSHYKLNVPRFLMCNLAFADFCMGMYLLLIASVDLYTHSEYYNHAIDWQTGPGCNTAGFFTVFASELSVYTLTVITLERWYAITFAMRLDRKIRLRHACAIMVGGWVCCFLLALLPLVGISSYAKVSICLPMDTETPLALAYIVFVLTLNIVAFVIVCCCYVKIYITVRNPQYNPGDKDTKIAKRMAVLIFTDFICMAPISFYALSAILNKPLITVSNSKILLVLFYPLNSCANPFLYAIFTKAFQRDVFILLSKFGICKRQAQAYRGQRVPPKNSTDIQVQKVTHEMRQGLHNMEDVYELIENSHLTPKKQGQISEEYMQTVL
In short: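 Using 15 concentrations per compound in triplicate, cAMP production was monitored in TSHR-HEK293 cells after 30 min compound incubation at RT; HTRF reagents followed, with fluorescence intensity recorded after 1 h.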

[9] = qHTS assay to identify small molecule agonists of the hypoxia (HIF-1) signaling pathway - cell viability counter screen (AID 1224844; calls by dose curve; note: nearly all actives have a fitted effect of over 50% in size; note: potency is the fitted concentration of half-maximal effect); conditions: HRE-bla ME-180 viability, CellTiter-Glo luminescence, 17 h; series mostly up to 76.8 µM
In short: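 CellTiter-Glo luminescence read-out, 30 min RT, taken in the same wells as the beta-lactamase HRE reporter assay; HRE-bla ME-180 cells, 0.5% dialyzed FBS, 17 hr compound treatment at 37C, 5% CO2.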

[10] = qHTS assay to identify small molecule agonists of H2AX (AID 1224845; active = well fitted activation curve with a large enough effect in the signal ratio in the repeat runs, not every such curve was filed as active; the % refers to the signal ratio); conditions: CHO-K1 phospho-H2AX Ser139 HTRF, 3 h; series mostly up to 154 µM
In short: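 Wild-type CHO-K1 cells plated overnight, then exposed 3 hr at 37C to compounds at 15 concentrations (0.76% DMSO). Lysed, then HTRF anti-pH2AX(S139)-cryptate/anti-H2AX-d2 detection after 24 hr at room temperature; emissions 665 and 620 nm.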

[11] = qHTS assay to identify small molecule agonists of H2AX - cell viability counter screen (AID 1224847; calls by dose curve; note: nearly all actives have a fitted effect of over 30% in size; note: potency is the fitted concentration of half-maximal effect; for activity change, negative = cytotoxicity: top concentration of the series differs between compounds); conditions: CHO-K1 viability, CellTiter-Glo luminescence, 3 h; series mostly up to 154 µM
In short: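 Read-out: CellTiter-Glo luminescence, 30 min RT. Cells: wild-type CHO-K1, 1000/well, 10% FBS, plated overnight at 37C. Treatment: 15 concentrations, 3 hr, 37C, 0.76% DMSO.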

[12] = qHTS assay to identify small molecule antagonists of the estrogen related receptor (ERR) signaling pathway from Tox21 library (AID 1224848); conditions: ERR reporter cell line, luciferase antagonist mode, 18 h; series mostly up to 92.4 µM; note: nearly all actives have a fitted effect of over 50% in size; note: potency is the fitted concentration of half-maximal effect
In short: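 Tox21 10K compounds in DMSO tested for ERR pathway antagonism in NTP's ERR cell line; 18 h, 37 C exposure; ONE-Glo luminescence.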

[13] = molecular target: Luciferin 4-monooxygenase (Photinus pyralis) (UniProt P08659); assay: qHTS assay to identify small molecule inhibitors of firefly luciferase (AID 1224835); note: nearly all actives have a fitted effect of over 25% in size; note: potency is the fitted concentration of half-maximal effect; conditions: purified P. pyralis luciferase, luminescence inhibition; series mostly up to 115 µM
Sequence of Luciferin 4-monooxygenase (Photinus pyralis) (P08659 whole entry, looked up): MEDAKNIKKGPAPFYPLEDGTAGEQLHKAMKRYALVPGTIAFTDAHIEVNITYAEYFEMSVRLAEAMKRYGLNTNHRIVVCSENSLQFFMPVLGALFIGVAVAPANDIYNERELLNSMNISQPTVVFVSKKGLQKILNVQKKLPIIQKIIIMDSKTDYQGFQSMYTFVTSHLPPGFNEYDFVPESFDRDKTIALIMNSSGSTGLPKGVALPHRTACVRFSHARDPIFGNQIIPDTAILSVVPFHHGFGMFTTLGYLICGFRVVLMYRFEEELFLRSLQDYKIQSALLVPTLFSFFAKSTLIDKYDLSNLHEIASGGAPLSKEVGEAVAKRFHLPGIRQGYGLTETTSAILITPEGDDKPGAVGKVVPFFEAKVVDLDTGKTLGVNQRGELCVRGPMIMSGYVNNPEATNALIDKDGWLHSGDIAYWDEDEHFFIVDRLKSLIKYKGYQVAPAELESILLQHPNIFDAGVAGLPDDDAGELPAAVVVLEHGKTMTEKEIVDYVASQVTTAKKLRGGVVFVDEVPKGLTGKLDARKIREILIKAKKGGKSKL
In short: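 Quantitative HTS format; KM concentrations of both substrates. Purified P. pyralis FLuc activity quantified from luminescence images.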

[14] = qHTS assay to identify small molecule agonists of the hypoxia (HIF-1) signaling pathway (AID 1224846; active = well fitted activation curve with a large enough effect in the signal ratio in the repeat runs, not every such curve was filed as active; the % refers to the signal ratio); conditions: HRE-bla ME-180 cells, beta-lactamase ratio, 17 h; series mostly up to 76.8 µM
In short: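 Beta-lactamase FRET read-out (CCF4-AM substrate) from ME-180 cells carrying an HRE-driven bla reporter, after 17 hrs compound exposure at 37C/5% CO2. Cells were seeded at 2,000 per well in 0.5% dialyzed FBS medium and preincubated 5 hrs.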

[15] = qHTS assay to identify small molecule antagonists of the constitutive androstane receptor (CAR) signaling pathway - cell viability counter screen (AID 1224837); conditions: HepG2-CYP2B6-hCAR viability, CellTiter-Fluor, 23 h, co-treated with 50 nM CITCO; series mostly up to 92.4 µM; note: nearly all actives have a fitted effect of over 45% in size; note: potency is the fitted concentration of half-maximal effect
In short: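 Read-out: CellTiter-Fluor fluorescence after 23 hr at 37 C/5% CO2. Cells: HepG2 double-stable for hCAR and CYP2B6-2.2kb. Compounds tested at 15 concentrations in the presence of CITCO, final concentration 50 nM.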
% is set by controls: 0 for no effect and ±100 for the full control effect.

O=C1C=CC(=O)N1c1cccc(N2C(=O)C=CC2=O)c1
active: Potency [1] 54.5 µM | Potency [2] 61.1 µM | Potency [3] 61.1 µM | Potency [5] 34.4 µM | Potency [6] 77 µM | Potency [8] 5.45 µM | Potency [9] 11 µM | Potency [11] 45 µM | Potency [12] 68.6 µM
inactive: Potency [4] | Potency [7] | Potency [10]

C[C@H]1O[C@@H](O[C@H]2CC[C@@]3(C)[C@H](CC[C@@H]4[C@@H]3C[C@@H](O)[C@]3(C)[C@@H](C5=CC(=O)OC5)CC[C@]43O)C2)C[C@H](O)[C@@H]1O[C@H]1C[C@H](O)[C@H](O[C@H]2C[C@H](O)[C@H](O[C@@H]3O[C@H](CO)[C@@H](O)[C@H](O)[C@H]3O)[C@@H](C)O2)[C@@H](C)O1
active: Potency [1] 0.168 µM | Potency [6] 0.335 µM | Potency [9] 0.379 µM | Potency [12] 0.376 µM
inactive: Potency [13] | Potency [7] | Potency [10] | Potency [14] | Potency [11]

O=C(c1ccccc1)c1ccc(Cl)cc1
inactive: Potency [1] | Potency [2] | Potency [15] | Potency [3] | Potency [5] | Potency [8] | Potency [9] | Potency [14] | Potency [11]

CC1(C)[C@H]2CC[C@]1(C)C(=O)C2
inactive: Potency [1] | Potency [13] | Potency [15] | Potency [3] | Potency [4] | Potency [5] | Potency [6] | Potency [7] | Potency [8] | Potency [9] | Potency [10] | Potency [14] | Potency [11]

CC1(C)[C@H](C(=O)OCc2cccc(Oc3ccccc3)c2)[C@@H]1C=C(Cl)Cl
inactive: Potency [1] | Potency [13] | Potency [15] | Potency [4] | Potency [8] | Potency [9] | Potency [10] | Potency [14] | Potency [11]

CC(=O)[C@]1(O)Cc2c(O)c3c(c(O)c2[C@@H](O[C@H]2C[C@H](N)[C@H](O)[C@H](C)O2)C1)C(=O)c1ccccc1C3=O
active: Potency [1] 1.06 µM | Potency [2] 2.66 µM | Potency [15] 2.11 µM | Potency [3] 0.237 µM | Potency [5] 11.9 µM
inactive: Potency [4] | Potency [11]

C1CCSC1
inactive: Potency [1] | Potency [13] | Potency [15] | Potency [7] | Potency [8] | Potency [9] | Potency [10] | Potency [14] | Potency [11] | Potency [12]

Cc1ccc2n[nH]nc2c1
inactive: Potency [1] | Potency [13] | Potency [5] | Potency [6] | Potency [7] | Potency [8] | Potency [9] | Potency [10] | Potency [11]

COc1cc(/C=C/C(=O)CC(=O)/C=C/c2ccc(O)c(OC)c2)ccc1O
active: Potency [1] 21.8 µM | Potency [13] 28.4 µM | Potency [3] 54.8 µM | Potency [6] 19.4 µM | Potency [9] 39.2 µM
inactive: Potency [4] | Potency [7]

CCCCCCCCCCCCS(=O)(=O)Cl
inactive: viability change, negative = cytotoxic [1] -1.38% [at 19 µM] | activity change, negative = inhibition [13] -13.9% [at 23.6 µM] | activity change, negative = cytotoxicity [15] -7.2% [at 19 µM] | activity, negative = inhibition [3] -3.15% [at 19 µM] | activation [4] -0.0973% [at 19 µM] | viability change, negative = cytotoxic [5] 3.05% [at 19 µM] | activation [8] -1.12% [at 19 µM] | activity change, negative = cytotoxicity [9] -3.11% [at 15.8 µM] | activation (H2AX phosphorylation) [10] 0.0057% [at 31.6 µM] | activation [14] 1.7% [at 15.8 µM] | activity change, negative = cytotoxicity [11] 2.47% [at 31.6 µM]

CC(C)c1ccc2sc3ccccc3c(=O)c2c1
active: Potency [13] 1.59 µM | Potency [11] 50.5 µM
inactive: Potency [1] | Potency [2] | Potency [9] | Potency [10] | Potency [14]

CCc1c(C)cc(N)c(CC)c1N
inactive: Potency [1] | Potency [13] | Potency [3] | Potency [5] | Potency [7] | Potency [8] | Potency [9] | Potency [10] | Potency [14] | Potency [11] | Potency [12]

COCCC(=O)OC
inactive: Potency [1] | Potency [13] | Potency [15] | Potency [3] | Potency [4] | Potency [5] | Potency [8] | Potency [9] | Potency [14] | Potency [11]

Cc1ccc2nc(-c3ccc(N)cc3)sc2c1S(=O)(=O)O
inactive: Potency [1] | Potency [15] | Potency [3] | Potency [5] | Potency [8] | Potency [9] | Potency [11]
active: Potency [13] 1.39 µM | Potency [4] 9.54 µM

COC(=O)c1ccc([N+](=O)[O-])cc1
inactive: Potency [1] | Potency [13] | Potency [15] | Potency [3] | Potency [4] | Potency [7] | Potency [8] | Potency [9] | Potency [10] | Potency [14] | Potency [11]
